KB-3-1 tox – KB-3-1 parental cell cytotoxicity | AID 1347075 | Potency, µM (highest dose often 46.1 µM), most hits filed as cytotoxic | KB-3-1 viability, CellTiter-Glo ATP luminescence, 72 h | 400,000 compounds, 1.4% hits; also: % is scaled to controls: 0 for no effect and ±100 for the full control effect; nearly all actives have a fitted effect of over 60% in size
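Parental KB-3-1 viability, qHTS format: 72 h compound exposure, 37 °C; CellTiter-Glo; media-only wells and DMSO plates as controls; concentration-effect fits on corrected data.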
KB-V1 cytotox – kills drug-selected multidrug resistant KB-V1 cells. KB-V1 MDR cells viability, CellTiter-Glo, 72 h. Potency, µM (highest dose often 46.1 µM), most hits filed as cytotoxic. 400,000 compounds, 3.4% hits; also: % is scaled to controls: 0 for no effect and ±100 for the full control effect; nearly all actives have a fitted effect of over 60% in size
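KB-V1 cells (P-gp-expressing MDR subline of KB-3-1) in phenol-red-free DMEM with 10% FBS were exposed to library compounds over a concentration series for 72 h at 37 degrees C. Viability read by CellTiter-Glo luminescence; concentration-effect curves fitted after normalization.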
MCF10A rereplic – inducers of DNA re-replication in MCF 10A breast cells. MCF 10A DNA re-replication, Hoechst nuclear intensity, 48 h. 350,000 compounds, 2.9% hits. Potency, µM (highest dose often 46.1 µM), for inactives: top-dose activity, positive = re-replication, most hits filed as activators; also: % of control where 0% means no effect; nearly all actives have a fitted effect of over 50% in size
PINK1 expr mod – PINK1 expression modulation; PINK1 immunofluorescence, high-content cytometry, 24 h; Potency, µM (highest dose often 76.6 µM), inactives show at the top dose activation (PINK1 increase), actives largely listed as activators; 410,000 compounds, 0.2% hits; AID 624263; active = well fitted activation curve with a large enough effect; inconclusive = small, poorly fitted or top-dose-only effect; cell line not stated here; also: % of control where 0% means no effect; nearly all actives have a fitted effect of over 65% in size
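Stable cell line treated 24 h with compounds at 5 concentrations (CCCP controls), then fixed and immunostained for PINK1 plus nuclear and cell stains; PINK1 immunofluorescence quantified by laser-scanning microplate cytometry.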
SW480 rereplic – induces DNA re-replication in SW480 colon adenocarcinoma cells; SW480 DNA re-replication, Hoechst DNA content imaging, 48 h; Potency, µM (highest dose often 46.1 µM), for inactives: top-dose re-replication activation, most hits filed as activators; 340,000 compounds, 1.8% hits; also: % of control where 0% means no effect; nearly all actives have a fitted effect of over 55% in size
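SW480 cells exposed to compounds for 48 hr at 37 C, 5% CO2, then Hoechst-stained 40 min. Nuclear DNA content imaged by fluorescence scanning (405 nm excitation, 500-530 nm emission); re-replication scored as increased high-intensity nuclei.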
* marks the source's active call; other numbers are inactive results; i = inactive; ? = inconclusive; . = no result shown; [ ] = remark or other dose. A selection: hits, their analogues and other compounds. The true share with any hit is near 6.7%. Unless noted, calls follow the shape of the dose curve; as a rule, active = well fitted curve in the direction sought with a large enough effect; inconclusive = small, poorly fitted or top-dose-only effect, or another doubt; inactive = no such curve, though single readings can be large; an effect the other way counts as inactive or inconclusive. Potency is read from the fitted curve at half-maximal effect.

SMILES	KB-3-1 tox	KB-V1 cytotox	MCF10A rereplic	PINK1 expr mod	SW480 rereplic
COc1cc(C)ccc1OCCSc1nnc(-c2ccc(C)cc2)o1	i	i	.	0%	.
CCCC(NC(=O)C(C)N1CCN(S(=O)(=O)c2ccccc2)CC1)c1ccccc1 (centres undefined)	i	7.3µM*	0%	1%	-2%
O=[N+]([O-])c1ccc(Sc2nnnn2-c2ccccc2)nc1	?	?	3.7µM*	-4%	6.5µM*
CS(=O)(=O)c1ccc(C(=O)NCCN2C(=O)S/C(=C\c3cccnc3)C2=O)cc1[N+](=O)[O-]	?	i	13µM*	-2%	2.1µM*
Cc1ccc(-n2c(C)cc(/C=c3/sc4nc5ccccc5n4c3=O)c2C)cc1	i	i	9.2µM*	10%	1%[9.22 µM]
CCOC(=O)c1c(NC(=O)c2cc(-c3ccc(OC)c(OC)c3)on2)sc(C)c1C	i	i	.	2%	.
O=C(O)c1ccc(C2NCC(c3ccccc3Cl)c3c2[nH]c2ccccc32)cc1 (centres undefined)	i	i	0%	0%	1%
O=C(O)COc1ccc(/C=C/c2nc3ccc([N+](=O)[O-])cc3s2)cc1	i	i	12µM*	0%	8%
COc1ccccc1C(=O)N1CCCCC1CCN1CCOCC1 (centres undefined)	.	.	.	2%	.
COC(=O)c1ccc2c(c1)C(C)(C)C(/C=C/c1ccccc1O)=[N+]2C	4.5µM*	?	7.1µM*	-5%[38.3 µM]	5.6µM*
CCOC(=O)c1c(C)[nH]c(C)c1S(=O)(=O)N1CCCC(C(=O)Nc2ccccc2OCC)C1 (centres undefined)	i	i	.	-1%	.
Cc1cccc(Cn2c(-c3ccccc3)nc3ccccc32)c1	?	i	.	5%	.
C/C(=N\Nc1cc(-c2ccccc2)nc(-c2ccccc2)n1)c1ccc(O)c(C)c1	i	?	7.3µM*	-3%	?
CCOC(=O)C1=C(Nc2ccccc2)CC(C)(O)C(C(=O)OCC)C1c1ccccc1 (centres undefined)	i	?	4%	-2%	0%
NC(=O)c1ccc(N2CCN(S(=O)(=O)c3ccccc3)CC2)c([N+](=O)[O-])c1	18µM*	9.2µM*	35%	2%	-4%
CSCCC(NS(=O)(=O)c1cccs1)C(=O)Nc1ccc(C)c(Cl)c1 (centres undefined)	i	i	.	11%	.
Fc1ccc(Nc2nc(NCc3ccco3)c3ccccc3n2)cc1	?	18µM*	?	0%	?
CCN1CCn2c3c(c4cc(Cl)ccc42)CCCC31 (centres undefined)	i	i	-5%	6%	5%
COc1ccc(C)cc1NC(=O)CO/N=C(\N)CC(=O)Nc1ccccc1OC	i	i	-3%	1%	-4%
CCOC(=O)C1C(=O)C=C(/C=C/c2ccccc2)CC1c1ccc(Cl)cc1 (centres undefined)	i	16µM*	3%	2%[38.3 µM]	?
Cc1ccc(-c2c[n+](Cc3cccc(Cl)c3)c3n2CCC3)cc1	8.2µM*	i	9%	2%	-5%
COc1ccccc1N1CCN(C(=O)c2cn(Cc3ccccc3)nc2-c2cccnc2)CC1	i	?	-2%	11%	2%
O=C(COC(=O)/C=C/c1ccc([N+](=O)[O-])cc1)NCc1ccccc1	i	i	3%	0%	-4%
O=C(N/N=C\c1ccccn1)C1c2ccccc2Oc2ccccc21	i	i	-34%	2%	18µM*
COC(=O)c1cccc(C(=O)N2CCc3c(C(=O)OC)c(OCc4ccccn4)cc(=O)n3CC2)c1	.	.	.	-1%	.
SMILES	KB-3-1 tox	KB-V1 cytotox	MCF10A rereplic	PINK1 expr mod	SW480 rereplic
Cc1nn(CC(=O)OCC(=O)c2ccc(OC(F)F)cc2)c(C)c1[N+](=O)[O-]	i	?	11%	2%	?
CCN(CC)c1ccc(/C=C/c2nccc3ccccc23)cc1	i	i	.	0%	.
COc1ccc(-c2csc(N(Cc3ccccc3)C(=O)COc3ccc(Cl)cc3)n2)cc1	i	i	16%	?	-3%
CCOc1ccc(C(CCc2ccccc2)NC(=O)c2ccccc2)cc1OCC (centres undefined)	i	9.2µM*	-4%	-2%[38.3 µM]	0%
COc1ccc(OC)c(CC(NC(C)=O)C(=O)NC2CCN(c3c(Cc4ccccc4)c(C)nc4ncnn34)CC2)c1 (centres undefined)	i	i	7%	2%	8%
C=CCN(c1ccccc1)S(=O)(=O)c1cccc(C(=O)NC2CCN(Cc3ccccc3)CC2)c1	21µM*	?	?	-2%	?
N#Cc1ccccc1OCCN1C(=O)c2ccccc2C1=O	i	i	12µM*	1%	-10%
Cc1ccc(C(=O)N(CN2CCCC2=O)c2ccc(F)cc2)cc1C	i	18µM*	3%	-4%	-13%
C=CCNc1nc(N2CCCCC2)c(C#N)c2c1CN(Cc1ccccc1)CC2	?	i	16µM*	-1%	?
COc1cc(/C=C(\C#N)C(=O)NCC2CCCO2)ccc1O (centres undefined)	i	?	-12%	2%	-6%
CCOC(=O)c1oc2ccc(S(=O)(=O)n3nc(-c4ccc(Br)cc4)cc3N)cc2c1C	?	?	.	-1%	.
COc1cc(OC)cc(C(=O)NC(C(=O)Nc2ccc3c(c2)OCCO3)C(C)C)c1 (centres undefined)	i	i	10%	0%	-10%
CC1CCN(CC(=O)Nc2nc(-c3ccccc3)cs2)CC1	i	i	?	-1%	-2%
N=c1ccn(Cc2ccc(Cl)cc2Cl)cc1	6.5µM*	i	7%	?	-3%
C(=C\c1nc2ccccc2nc1/C=C/c1ccc2c(c1)OCO2)/c1ccc2c(c1)OCO2	?	i	.	0%	.
COc1ccc(-c2noc(CN(C)S(=O)(=O)c3c(C)cc(C)cc3C)n2)cc1OC	i	?	.	1%	.
CC1=NOC2(C1)N(C)c1ccccc1C2(C)C (centres undefined)	i	i	-6%	?	-3%
COc1cccc(C(=O)N2CCc3c(C(=O)NC(C)c4ccco4)c(OC)cc(=O)n3CC2)c1OC (centres undefined)	.	.	.	0%	.
CC(=O)N1CCN(CCS(=O)(=O)c2ccc(Br)cc2)CC1	i	i	13%	-1%	-3%
O=C(C=P(c1ccccc1)(c1ccccc1)c1ccccc1)c1ccccc1-c1ccccc1C(=O)C=P(c1ccccc1)(c1ccccc1)c1ccccc1	?	i	63%	-2%	13µM*
Cc1ccc(OCC(=O)c2cc(C)n(-c3ccccc3)c2C)c([N+](=O)[O-])n1	8.2µM*	21µM*	?	-2%	-4%
Cc1ccccc1N1CCN(C2=NC(=O)/C(=C\c3cccs3)S2)CC1	?	i	6.5µM*	5%	?
O=C(Nc1ccccc1Cl)c1ccc([N+](=O)[O-])o1	23µM*	i	13µM*	0%	7.3µM*
COc1cc(OC)c(-c2nn3c(-c4cc(C)[nH]n4)nnc3s2)cc1OC	i	?	.	3%	.
CC(C)C#Cc1ccc2c(c1)O[C@@H](CN(C)S(=O)(=O)c1cn(C)cn1)[C@@H](C)CN([C@H](C)CO)S2(=O)=O	i	i	.	1%	.
